The values that follow come from the OligoGym collection.
Further: reference of the scale not given here.

One assay concerns the target SMC5. Nature of the assay: pooled miR-30 sensor sort-seq; sequence = guide strand. As to conditions: shRNA.
Regarding TTTATTGTCACGAACCTCTTTG, the sensor-assay potency score (higher = more potent) is -0.041. On the same count and under the same terms, in the case of TTTCCTTTCTATAACATCTTGC it was 0.304; in that of TTGATCTAGTTCAACTTTCTTT, -0.0143.

The target in another assay is SMCP. The description is as above. Conditions: shRNA.
The sequence TTTGCGGTGAGTTGGGCTCAGA yielded a sensor-assay potency score (higher = more potent) of -1.18.

Consider TTGTCCTGAGTTTGCGGTGAGT, for which the sensor-assay potency score (higher = more potent) is -1.27. The same measure, in the same setting: the figure for TTTGGTGGGCAGCATTGACTGC is -0.712. TCTAAACACAGGTCTAGCCTGA registered a sensor-assay potency score (higher = more potent) of 0.141. Sequence TAAGGGGTGAGACTTCAGGCTT registered a sensor-assay potency score (higher = more potent) of -0.603. TTGTGTTTTGGTGGGCAGCATT: the sensor-assay potency score (higher = more potent) is -1.54.

In turn, TTGGTGGGCAGCATTGACTGCC registered a sensor-assay potency score (higher = more potent) of -0.359. TTGGTCTCCAAACCACAGCACC displayed a sensor-assay potency score (higher = more potent) of -1.3. TTGATTGCCTTTTGACTGGCAG had a sensor-assay potency score (higher = more potent) of 0.000564.

In the case of TGACTGGCAGCACTGGTTCTGC, the sensor-assay potency score (higher = more potent) is -1.04. Same read-out and setting: the figure for TTTGCTGGGCAGCATTTACTGT is -0.976; for TTTTGACTGGCAGCACTGGTTC it is -0.818.

For the next assay, the target named is SMCR7L. Described as above. Conditions: shRNA.
As to TTGCTCTAAGGCCACATCCTAG, the sensor-assay potency score (higher = more potent) is -1.5. For TTCTACTCCAGGAACCGTGGTC, the sensor-assay potency score (higher = more potent) was determined as 0.223. Regarding TAAGTAGCTGATAAGTCCCCTC, the sensor-assay potency score (higher = more potent) is -0.665. On the same count and under the same terms, the figure for TTGCATTCAGCTTATCCTGTGT is 0.0334; for TTGTCTGTCTGACCCCTGCAGC it is -0.951; for AAACATGCTATCACAGCTCTTC it is 0.268.

Consider TATGTCCACAGCAGCTTGCTTG, for which the sensor-assay potency score (higher = more potent) was -1.35. For the sequence TACATTGCAATAAATACTGCAA, the sensor-assay potency score (higher = more potent) stood at 0.27. On the same count and under the same terms, in the case of TTAAACATTCCTCCCCACCTTC it was -0.361.

TAGCCAAGTGTATCTAACGGAG registered a sensor-assay potency score (higher = more potent) of -1.24. As to TGACTTCTTCAAGTCTACCTGG, the sensor-assay potency score (higher = more potent) was -0.253. On the same count and under the same terms, the figure for TTCTCCTGCAGGGACATGCGGA is -1.36.

The next assay has as its target SMYD2. The description is as above. As to conditions: shRNA.
Sequence TAGGTCACAATGACATTGGGGC displayed a sensor-assay potency score (higher = more potent) of 0.446.

Turning to TTAAGGTTTCTGAACTAAGTGT, the sensor-assay potency score (higher = more potent) is -0.419. Same read-out and setting: the figure for TTACTGTCCTCAAACACAGAGC is -0.927; for TACAGCTCTGACTTCTGCCAGG it is -0.948; for TTTTCTGTCCATATTGCAGGGC it is -0.2. On to TAGTCTTACAGTCTCCGAGGGA, for which the sensor-assay potency score (higher = more potent) was -0.703.

For TTGACCGTGAGCACGTAGGCAT, the sensor-assay potency score (higher = more potent) was -0.166. Turning to TACAGGAGATCAATATAGCTGG, the sensor-assay potency score (higher = more potent) is -0.203. For the sequence TTAACCGGTCATTTCTATCTTC, the sensor-assay potency score (higher = more potent) is 0.511. TTATCCTTGTCCTTGGTGGTAC yielded a sensor-assay potency score (higher = more potent) of -0.716. As for TAACATATGAAACCATGCCATT, the sensor-assay potency score (higher = more potent) was -1.62. TTTGCCGTGAGCTACTTCCATG showed a sensor-assay potency score (higher = more potent) of -1.61.
